In the supplement of paper PMC9446081:
± gives the standard deviation of the averaged measurements.

Assays:
Assay in all cases: relative enzymatic activity vs untreated control (fraction); higher = less inhibition
Settings in all cases: 100 µM; incubation time: 2 h at 37 C
DNA gyrase = test system: DNA gyrase
Procedure: (§1)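 In vitro enzymatic inhibition assays (ProFoldin kits) for 12 purified essential E. coli enzymes or complexes, each treated with 218 active antibacterial compounds at 100 µM for 2 h at 37°C. Read-outs were fluorescence or absorbance (phosphate detection, dye binding), converted to activity via standard curves and expressed relative to untreated DMSO controls.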

DNA helicase = DNA helicase (UniProt P0ACB1)
DNA helicase, sequence (P0ACB1 whole entry): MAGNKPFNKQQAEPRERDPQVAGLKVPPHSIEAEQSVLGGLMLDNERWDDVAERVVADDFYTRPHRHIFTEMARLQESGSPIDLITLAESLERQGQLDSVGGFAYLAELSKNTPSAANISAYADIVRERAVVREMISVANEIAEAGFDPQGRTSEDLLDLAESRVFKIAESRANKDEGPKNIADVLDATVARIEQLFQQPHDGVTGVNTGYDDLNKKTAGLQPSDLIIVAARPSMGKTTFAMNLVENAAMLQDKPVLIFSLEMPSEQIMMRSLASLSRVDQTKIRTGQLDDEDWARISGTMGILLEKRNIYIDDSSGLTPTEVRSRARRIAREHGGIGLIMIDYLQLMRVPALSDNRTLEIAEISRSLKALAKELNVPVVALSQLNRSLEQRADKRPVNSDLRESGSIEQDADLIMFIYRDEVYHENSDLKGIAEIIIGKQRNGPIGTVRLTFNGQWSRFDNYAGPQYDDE
Procedure: as §1

DNA ligase = DNA ligase (UniProt B1XA82)
DNA ligase, sequence (B1XA82 whole entry): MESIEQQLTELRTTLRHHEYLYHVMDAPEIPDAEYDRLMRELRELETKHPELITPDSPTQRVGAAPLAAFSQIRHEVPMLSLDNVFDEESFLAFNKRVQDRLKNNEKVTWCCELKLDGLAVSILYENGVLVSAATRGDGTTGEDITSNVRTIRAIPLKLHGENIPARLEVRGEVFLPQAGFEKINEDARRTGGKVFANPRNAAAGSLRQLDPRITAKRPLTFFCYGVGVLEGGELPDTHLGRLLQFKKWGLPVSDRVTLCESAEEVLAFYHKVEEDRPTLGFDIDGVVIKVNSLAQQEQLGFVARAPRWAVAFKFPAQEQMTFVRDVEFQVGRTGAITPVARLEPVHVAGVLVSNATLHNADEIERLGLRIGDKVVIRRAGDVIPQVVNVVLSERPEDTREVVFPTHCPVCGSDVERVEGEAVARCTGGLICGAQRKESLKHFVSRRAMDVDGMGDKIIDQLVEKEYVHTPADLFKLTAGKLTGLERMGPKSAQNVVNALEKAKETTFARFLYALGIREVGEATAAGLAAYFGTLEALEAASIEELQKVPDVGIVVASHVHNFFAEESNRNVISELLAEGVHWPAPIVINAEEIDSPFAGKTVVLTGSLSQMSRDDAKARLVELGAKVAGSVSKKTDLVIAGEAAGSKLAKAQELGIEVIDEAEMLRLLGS
Procedure: as §1

DNA polymerase = DNA polymerase (UniProt P10443)
DNA polymerase, sequence (P10443 whole entry): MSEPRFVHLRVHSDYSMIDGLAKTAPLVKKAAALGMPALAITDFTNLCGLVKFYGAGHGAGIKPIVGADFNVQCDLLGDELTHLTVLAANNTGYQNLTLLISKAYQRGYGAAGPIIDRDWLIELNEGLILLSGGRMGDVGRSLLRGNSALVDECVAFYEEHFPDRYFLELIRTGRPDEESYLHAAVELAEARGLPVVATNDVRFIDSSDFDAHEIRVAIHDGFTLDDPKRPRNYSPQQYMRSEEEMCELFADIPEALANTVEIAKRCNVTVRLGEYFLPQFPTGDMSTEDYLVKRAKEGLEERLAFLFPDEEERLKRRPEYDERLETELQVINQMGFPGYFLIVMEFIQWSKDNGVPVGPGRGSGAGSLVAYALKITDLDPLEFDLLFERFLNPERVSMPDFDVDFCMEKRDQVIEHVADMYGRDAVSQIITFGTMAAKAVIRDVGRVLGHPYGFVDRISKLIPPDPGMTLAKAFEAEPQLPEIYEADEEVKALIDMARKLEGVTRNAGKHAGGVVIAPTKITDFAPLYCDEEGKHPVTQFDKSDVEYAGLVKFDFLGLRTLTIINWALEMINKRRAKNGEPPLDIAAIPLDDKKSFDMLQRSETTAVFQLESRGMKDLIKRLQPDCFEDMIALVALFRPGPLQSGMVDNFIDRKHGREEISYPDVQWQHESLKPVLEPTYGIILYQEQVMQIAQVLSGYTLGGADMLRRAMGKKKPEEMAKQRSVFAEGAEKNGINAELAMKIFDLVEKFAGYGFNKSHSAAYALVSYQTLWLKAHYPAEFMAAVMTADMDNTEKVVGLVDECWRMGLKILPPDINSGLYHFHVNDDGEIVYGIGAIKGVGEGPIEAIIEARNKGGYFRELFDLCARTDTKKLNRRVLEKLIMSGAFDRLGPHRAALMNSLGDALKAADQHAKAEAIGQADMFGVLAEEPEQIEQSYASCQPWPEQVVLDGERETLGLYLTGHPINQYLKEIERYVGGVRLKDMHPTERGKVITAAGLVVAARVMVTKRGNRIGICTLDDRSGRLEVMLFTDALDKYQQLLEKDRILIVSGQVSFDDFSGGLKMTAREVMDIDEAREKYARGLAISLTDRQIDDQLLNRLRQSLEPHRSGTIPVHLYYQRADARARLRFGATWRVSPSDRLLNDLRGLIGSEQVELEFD
Procedure: as §1

DNA primase = DNA primase (UniProt P0ABS7)
DNA primase, sequence (P0ABS7 whole entry): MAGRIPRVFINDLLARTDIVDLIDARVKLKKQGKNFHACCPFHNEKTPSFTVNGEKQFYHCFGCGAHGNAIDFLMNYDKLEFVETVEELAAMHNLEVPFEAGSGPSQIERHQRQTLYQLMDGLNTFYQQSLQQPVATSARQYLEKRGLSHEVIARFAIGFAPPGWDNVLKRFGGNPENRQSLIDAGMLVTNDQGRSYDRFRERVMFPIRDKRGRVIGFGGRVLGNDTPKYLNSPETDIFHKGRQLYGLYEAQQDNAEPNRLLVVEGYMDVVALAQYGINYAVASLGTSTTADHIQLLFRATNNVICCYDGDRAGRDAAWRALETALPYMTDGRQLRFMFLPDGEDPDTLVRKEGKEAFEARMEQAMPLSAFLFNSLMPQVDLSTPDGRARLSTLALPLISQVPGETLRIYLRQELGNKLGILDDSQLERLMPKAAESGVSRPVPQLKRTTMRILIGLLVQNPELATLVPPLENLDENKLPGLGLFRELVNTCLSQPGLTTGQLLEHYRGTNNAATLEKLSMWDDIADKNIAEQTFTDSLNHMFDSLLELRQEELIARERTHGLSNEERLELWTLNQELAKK
Procedure: as §1

GlmU = GlmU (UniProt A7ZTU1)
GlmU, sequence (A7ZTU1 whole entry, looked up): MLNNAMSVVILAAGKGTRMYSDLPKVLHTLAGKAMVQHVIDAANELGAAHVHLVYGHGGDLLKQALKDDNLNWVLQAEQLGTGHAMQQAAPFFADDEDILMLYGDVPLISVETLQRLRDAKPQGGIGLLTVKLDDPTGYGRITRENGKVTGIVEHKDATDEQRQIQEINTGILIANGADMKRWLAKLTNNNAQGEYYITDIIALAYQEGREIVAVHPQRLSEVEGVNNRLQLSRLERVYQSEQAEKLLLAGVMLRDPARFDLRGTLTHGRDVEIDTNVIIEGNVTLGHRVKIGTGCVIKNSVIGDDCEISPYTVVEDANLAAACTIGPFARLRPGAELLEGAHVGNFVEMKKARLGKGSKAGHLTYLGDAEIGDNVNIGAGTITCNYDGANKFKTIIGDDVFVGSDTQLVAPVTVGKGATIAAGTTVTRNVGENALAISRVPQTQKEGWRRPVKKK
Procedure: as §1

Guanlyate kinase = Guanlyate kinase (UniProt Q0TBG1)
Guanlyate kinase, sequence (Q0TBG1 whole entry): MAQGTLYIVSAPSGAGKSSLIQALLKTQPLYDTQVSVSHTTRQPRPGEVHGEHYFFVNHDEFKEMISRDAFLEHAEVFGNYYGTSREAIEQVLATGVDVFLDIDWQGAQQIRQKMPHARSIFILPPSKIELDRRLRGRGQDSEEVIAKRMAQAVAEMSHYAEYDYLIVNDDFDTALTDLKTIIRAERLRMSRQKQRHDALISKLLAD
Procedure: as §1

MurA = MurA (UniProt Q3YX52)
MurA, sequence (Q3YX52 whole entry): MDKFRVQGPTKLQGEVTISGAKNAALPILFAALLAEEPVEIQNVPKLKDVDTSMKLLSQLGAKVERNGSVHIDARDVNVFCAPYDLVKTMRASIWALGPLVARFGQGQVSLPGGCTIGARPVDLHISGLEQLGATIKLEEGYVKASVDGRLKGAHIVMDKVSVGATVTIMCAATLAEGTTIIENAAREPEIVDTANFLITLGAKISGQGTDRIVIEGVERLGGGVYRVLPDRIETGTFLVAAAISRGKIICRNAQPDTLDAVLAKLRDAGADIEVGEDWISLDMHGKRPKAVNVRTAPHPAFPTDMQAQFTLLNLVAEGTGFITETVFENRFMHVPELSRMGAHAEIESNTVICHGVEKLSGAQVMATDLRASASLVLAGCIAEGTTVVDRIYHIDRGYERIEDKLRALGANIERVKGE
Procedure: as §1

MurD = target: T1, MurD (UniProt P14900)
T1 sequence (whole entry): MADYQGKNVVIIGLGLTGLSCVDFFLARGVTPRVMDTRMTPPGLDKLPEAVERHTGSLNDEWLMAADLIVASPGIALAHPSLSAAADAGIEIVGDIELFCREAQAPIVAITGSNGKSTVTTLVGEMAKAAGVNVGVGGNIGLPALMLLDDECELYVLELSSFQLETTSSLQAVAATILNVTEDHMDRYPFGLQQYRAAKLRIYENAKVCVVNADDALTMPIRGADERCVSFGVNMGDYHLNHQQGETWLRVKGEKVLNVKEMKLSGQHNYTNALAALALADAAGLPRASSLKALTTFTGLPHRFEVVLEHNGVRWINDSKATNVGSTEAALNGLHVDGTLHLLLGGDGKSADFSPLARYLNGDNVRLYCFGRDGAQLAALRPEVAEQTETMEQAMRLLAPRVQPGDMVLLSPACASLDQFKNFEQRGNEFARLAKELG
Procedure: as §1

MurF = target: T2, MurF (UniProt P11880)
T2 sequence (whole entry): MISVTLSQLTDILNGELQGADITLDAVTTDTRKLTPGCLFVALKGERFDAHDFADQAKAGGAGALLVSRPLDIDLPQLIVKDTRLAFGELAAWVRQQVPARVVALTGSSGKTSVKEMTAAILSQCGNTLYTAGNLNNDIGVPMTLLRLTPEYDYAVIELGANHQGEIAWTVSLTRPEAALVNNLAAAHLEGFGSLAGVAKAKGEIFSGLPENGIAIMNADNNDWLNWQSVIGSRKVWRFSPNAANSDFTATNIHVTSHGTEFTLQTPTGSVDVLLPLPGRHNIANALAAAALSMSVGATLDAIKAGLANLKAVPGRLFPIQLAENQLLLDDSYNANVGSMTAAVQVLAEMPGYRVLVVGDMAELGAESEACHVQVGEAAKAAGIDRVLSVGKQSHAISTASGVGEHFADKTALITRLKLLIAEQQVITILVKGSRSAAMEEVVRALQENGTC
Procedure: as §1

RNA polymerase = test system: RNA polymerase
Procedure: as §1

Row | Structure (SMILES) | relative enzymatic activity (DNA gyrase) | relative enzymatic activity (DNA helicase) | relative enzymatic activity (DNA ligase) | relative enzymatic activity (DNA polymerase) | relative enzymatic activity (DNA primase) | relative enzymatic activity (GlmU) | relative enzymatic activity (Guanlyate kinase) | relative enzymatic activity (MurA) | relative enzymatic activity (MurD) | relative enzymatic activity (MurF) | relative enzymatic activity (RNA polymerase)
1 | CCOC(=O)CCC(=O)O[C@H]1[C@H](O[C@@H]2[C@@H](C)[C@H](O[C@H]3C[C@@](C)(OC)[C@@H](O)[C@H](C)O3)[C@@H](C)C(=O)O[C@H](CC)[C@@](C)(O)[C@H](O)[C@@H](C)C(=O)[C@H](C)C[C@@]2(C)O)O[C@H](C)C[C@@H]1N(C)C | 0.685 ± 0.3 | 0.691 ± 0.34 | 0.982 ± 0.061 | 1.17 ± 0.28 | 0.835 ± 0.0032 | 1.018 ± 0.0098 | 0.941 ± 0.052 | 0.816 ± 0.11 | 0.599 ± 0.4 | 0.961 ± 0.23 | 0.831 ± 0.037
2 | CO/N=C(\C(=O)N[C@@H]1C(=O)N2C(C(=O)O)=C(C[N+]3(C)CCCC3)CS[C@H]12)c1csc(N)n1 | 0.284 ± 0.099 | 0.202 ± 0.28 | 1.11 ± 0.05 | 1.12 ± 0.18 | 0.722 ± 0.012 | 0.943 ± 0.023 | 1.06 ± 0.074 | 0.144 ± 0.026 | 0.591 ± 0.42 | 1.15 ± 0.066 | 0.575 ± 0.11
3 | CC(C)[C@@H](CC[C@@H](C)[C@H]1CC[C@H]2[C@@H]3[C@H](O)C[C@H]4C[C@@H](NCCCNCCCCNCCCN)CC[C@]4(C)[C@H]3CC[C@]12C)OS(=O)(=O)O | 1.18 ± 0.2 | 0.0588 ± 0.066 | 0.674 ± 0.096 | 0.126 ± 0.02 | 0.419 ± 0.016 | 0.813 ± 0.091 | 0.334 ± 0.028 | 0.187 ± 0.029 | 0.59 ± 0.41 | 1.03 ± 0.027 | 0.146 ± 0.0049
4 | NC[C@H]1O[C@H](O[C@H]2[C@H](O)[C@@H](O[C@H]3O[C@H](CO)[C@@H](O)[C@H](N)[C@H]3O)[C@H](N)C[C@@H]2N)[C@H](N)[C@@H](O)[C@@H]1O | 0.315 ± 0.23 | 0.151 ± 0.041 | 0.868 ± 0.093 | 0.916 ± 0.35 | 0.46 ± 0.095 | 0.992 ± 0.076 | 0.3862 ± 0.0032 | 0.686 ± 0.15 | 0.605 ± 0.41 | 0.975 ± 0.24 | 0.781 ± 0.22
5 | Cc1cc(C2CCCCC2)n(O)c(=O)c1.NCCO | 1.114 ± 0.0086 | 0.546 ± 0.12 | 1.28 ± 0.12 | 1.29 ± 0.34 | 0.751 ± 0.22 | 1.12 ± 0.0031 | 1.05 ± 0.04 | 0.975 ± 0.045 | 0.678 ± 0.45 | 1.02 ± 0.2 | 0.8877 ± 0.0077
6 | O=C1OCCN1N=Cc1ccc([N+](=O)[O-])o1 | 1.13 ± 0.099 | 0.454 ± 0.088 | 1.02 ± 0.015 | 1.35 ± 0.37 | 0.747 ± 0.22 | 0.974 ± 0.017 | 1.01 ± 0.042 | 0.649 ± 0.12 | 0.565 ± 0.37 | 0.947 ± 0.16 | 0.941 ± 0.097
7 | CN1CCN(c2c(F)cc3c(=O)c(C(=O)O)cn(CCF)c3c2F)CC1 | 0.024 ± 0.034 | 0.746 ± 0.23 | 1.37 ± 0.041 | 1.28 ± 0.3 | 0.722 ± 0.21 | 1.16 ± 0.2 | 0.94 ± 0.085 | 0.748 ± 0.029 | 0.591 ± 0.39 | 0.984 ± 0.22 | 1.05 ± 0.31
8 | Oc1ccc(Cl)c2cccnc12 | 0.354 ± 0.41 | 0.534 ± 0.19 | 1.03 ± 0.24 | 1.12 ± 0.21 | 0.7986 ± 0.0017 | 0.9167 ± 0.0045 | 0.821 ± 0.036 | 0.442 ± 0.04 | 0.656 ± 0.46 | 1.02 ± 0.23 | 0.854 ± 0.1
9 | Cl.Cl.N=C(NCCCCCCNC(=N)NC(=N)Nc1ccc(Cl)cc1)NC(=N)Nc1ccc(Cl)cc1 | 0.0297 ± 0.042 | 0.0449 ± 0.0094 | 0.488 ± 0.68 | 0.365 ± 0.03 | 0.306 ± 0.046 | 0.9017 ± 0.0055 | 0.341 ± 0.043 | 0.108 ± 0.015 | 0.545 ± 0.35 | 0.871 ± 0.16 | 0.0331 ± 0.011
10 | COc1cc(Cc2cnc(N)nc2N)cc(OC)c1OC | 0.772 ± 0.45 | 0.617 ± 0.18 | 1.12 ± 0.24 | 1.36 ± 0.46 | 0.685 ± 0.15 | 1.009 ± 0.0036 | 1.01 ± 0.05 | 0.706 ± 0.023 | 0.589 ± 0.4 | 0.569 ± 0.81 | 0.887 ± 0.074
11 | CC1(C)S[C@@H]2[C@H](NC(=O)[C@H](N)c3ccccc3)C(=O)N2[C@H]1C(=O)OCOC(=O)[C@@H]1N2C(=O)C[C@H]2S(=O)(=O)C1(C)C | 0.828 ± 0.25 | 0.472 ± 0.23 | 0.742 ± 0.024 | 0.512 ± 0.72 | 0.809 ± 0.025 | 0.994 ± 0.012 | 0.946 ± 0.046 | 0.6 ± 0.24 | 0.58 ± 0.38 | 1.11 ± 0.15 | 0.868 ± 0.042
12 | C=CC1=C(C(=O)O)N2C(=O)C(NC(=O)C(=NO)c3csc(N)n3)C2SC1 (stereo not drawn) | 0.393 ± 0.35 | 0.553 ± 0.15 | 1.19 ± 0.35 | 1.06 ± 0.12 | 0.8619 ± 0.0016 | 0.976 ± 0.068 | 0.917 ± 0.087 | 0.127 ± 0.04 | 0.596 ± 0.39 | 0.968 ± 0.27 | 0.768 ± 0.033
13 | CCN1CCN(C(=O)NC(C(=O)NC2C(=O)N3C2SC(C)(C)C3C(=O)[O-])c2ccccc2)C(=O)C1=O.[Na+] (stereo not drawn) | 0.801 ± 0.4 | 0.634 ± 0.2 | 1.1 ± 0.11 | 1.32 ± 0.43 | 0.757 ± 0.24 | 0.886 ± 0.12 | 0.965 ± 0.12 | 0.612 ± 0.16 | 0.587 ± 0.41 | 0.938 ± 0.29 | 0.916 ± 0.077
14 | Cc1c(N)nc([C@H](CC(N)=O)NC[C@H](N)C(N)=O)nc1C(=O)N[C@H](C(=O)N[C@H](C)[C@@H](O)[C@H](C)C(=O)N[C@H](C(=O)NCCc1nc(-c2nc(C(=O)NCCCNCCCCN)cs2)cs1)[C@@H](C)O)[C@@H](O[C@@H]1O[C@@H](CO)[C@@H](O)[C@H](O)[C@@H]1O[C@@H]1O[C@H](CO)[C@@H](O)[C@H](OC(N)=O)[C@@H]1O)c1c[nH]cn1 | 0.0474 ± 0.067 | 0.732 ± 0.39 | 0.811 ± 0.15 | 0.308 ± 0.022 | 0.762 ± 0.041 | 0.988 ± 0.023 | 0.871 ± 0.084 | 0.872 ± 0.13 | 0.622 ± 0.4 | 0.281 ± 0.39 | 0.75 ± 0.034
15 | CC1COc2c(C3(N)CC3)c(F)cc3c(=O)c(C(=O)O)cn1c23.CS(=O)(=O)O (stereo not drawn) | 0.0382 ± 0.054 | 0.57 ± 0.24 | 0.904 ± 0.083 | 0.511 ± 0.72 | 0.835 ± 0.011 | 0.898 ± 0.045 | 1.02 ± 0.16 | 0.879 ± 0.057 | 0.579 ± 0.4 | 1.07 ± 0.021 | 0.872 ± 0.013
16 | Cc1scc2c1N(C(=O)CN1CCN(C)CC1)c1ccccc1NC2=O.Cl | 0.878 ± 0.31 | 0.526 ± 0.058 | 1.12 ± 0.35 | 1.17 ± 0.21 | 0.65 ± 0.14 | 1.1 ± 0.12 | 0.9435 ± 0.0079 | 0.703 ± 0.12 | 0.608 ± 0.41 | 0.931 ± 0.16 | 0.841 ± 0.091
17 | COc1ccc(Cc2cnc(N)nc2N)cc1OC | 0.752 ± 0.41 | 0.508 ± 0.059 | 1.55 ± 0.21 | 1.21 ± 0.22 | 0.74 ± 0.24 | 1.019 ± 0.0077 | 0.993 ± 0.039 | 0.74 ± 0.026 | 0.583 ± 0.39 | 0.946 ± 0.2 | 0.9567 ± 0.0054
18 | O=C([O-])C1=C(CSc2nnnn2CS(=O)(=O)[O-])CSC2C(NC(=O)C(O)c3ccccc3)C(=O)N12.[Na+].[Na+] (stereo not drawn) | 0.964 ± 0.12 | 0.74 ± 0.14 | 1.26 ± 0.45 | 1.24 ± 0.4 | 0.753 ± 0.0084 | 1.1 ± 0.034 | 0.879 ± 0.012 | 0.1 ± 0.034 | 0.217 ± 0.2 | 1.03 ± 0.24 | 0.815 ± 0.068
